Source: PubChem (several laboratories)
LANA DNA inh – inhibitors of KSHV C-LANA binding to DNA, primary screen, biochemical, fluorescence polarization, FAM-LBS DNA, MBP-C-LANA, single point | Kaposi's sarcoma herpesvirus LANA C-terminal domain (residues 932-1162) DNA binding | inhibition, % at 9 µM | 340,000 compounds, 0.078% hits;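 active = highest replicate inhibition at or above 60% at 9 µM, even if other replicates fall short; inactive = all replicates below 60% inhibition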
Keap1 Nrf2 FP – Keap1-Nrf2 protein-protein interaction inhibitors, primary screen, biochemical, fluorescence polarization, single point; 340,000 compounds, 0.15% hits; Kelch-like ECH-associated protein 1 (Homo sapiens), Q14145; Keap1 Kelch-Nrf2 peptide fluorescence polarization, 1536-well; inhibition, % at 9.4 µM; in the data active = inhibition above about 12%;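 also: human Keap1 Kelch domain with fluorescein labeled Nrf2 9mer peptide probe; higher means more block of Keap1 binding to Nrf2 peptide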
Target sequence (Q14145 whole entry, looked up, the tested form may be a part): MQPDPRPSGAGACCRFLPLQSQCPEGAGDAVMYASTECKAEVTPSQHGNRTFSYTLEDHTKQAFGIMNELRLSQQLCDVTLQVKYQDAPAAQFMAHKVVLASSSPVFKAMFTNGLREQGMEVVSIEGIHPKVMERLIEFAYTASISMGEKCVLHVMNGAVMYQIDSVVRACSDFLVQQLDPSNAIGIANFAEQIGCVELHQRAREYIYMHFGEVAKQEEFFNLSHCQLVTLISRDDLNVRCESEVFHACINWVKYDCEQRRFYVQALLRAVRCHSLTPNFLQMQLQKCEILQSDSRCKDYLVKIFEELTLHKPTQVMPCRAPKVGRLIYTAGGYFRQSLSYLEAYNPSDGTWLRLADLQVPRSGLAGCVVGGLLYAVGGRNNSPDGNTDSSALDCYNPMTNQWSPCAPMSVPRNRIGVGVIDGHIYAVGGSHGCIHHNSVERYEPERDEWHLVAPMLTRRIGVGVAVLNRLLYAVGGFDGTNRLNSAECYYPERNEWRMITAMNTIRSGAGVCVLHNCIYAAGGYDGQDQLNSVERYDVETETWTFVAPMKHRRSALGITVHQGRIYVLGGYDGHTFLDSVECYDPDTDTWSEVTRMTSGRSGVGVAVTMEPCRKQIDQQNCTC
RTF Ca sens inh – cardiac RTF calcium sensitivity inhibitors, primary screen, biochemical, IANBD-TnC fluorescence, EC70 calcium. Troponin I, cardiac muscle (Homo sapiens) + Troponin T, cardiac muscle (Homo sapiens) + …. IANBD-labeled cardiac RTF, Ca2+ fluorescence. inhibition, % at 7.15 µM. 340,000 compounds, 0.12% hits. AID 493244, 2011;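 active = inhibition above the mean inhibition of all tested compounds plus 3 SD, cut at about 17% in these data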;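 also: assay run at fixed EC70 calcium of 1.6 mM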
LANA-H2B inh – blockers of LANA interaction with H2A/H2B – biochemical, FP readout, HTS, primary screen; AID 2629, 2010; cell-free LANA-H2A/H2B peptide, fluorescence polarization; inhibition, % (test concentration not listed); 320,000 compounds, 0.6% hits; in the data active = inhibition mostly above about 10%, no sharp cut-off; inactive = mostly below about 6.7%
RTF Ca sens act – cardiac RTF calcium sensitivity activators, primary screen, biochemical, IANBD-TnC fluorescence, EC20 calcium; Troponin I, cardiac muscle (Homo sapiens) + Troponin T, cardiac muscle (Homo sapiens) + …; IANBD-labeled TnC RTF fluorescence at EC20 calcium; 0% EC20 calcium, 100% full calcium; activation, % at 7.2 µM; 340,000 compounds, 0.24% hits; AID 493008, 2010;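 active = activation above the mean over all tested compounds plus 3 SD, cut at about 30% in these data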;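 also: rise in fluorescence read as greater calcium sensitivity of cardiac thin filaments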
Large screens that a line does not name were inactive; ! = not confirmed by another sample. Only some compounds are listed: those with a hit (about 0.98% of all), similar ones and a draw of the others.

CC(=O)[C@@]1(O)CC[C@H]2[C@@H]3C[C@H](C)C4=CC(=O)C=C[C@]4(C)[C@@]3(F)[C@@H](O)C[C@@]21C	LANA-H2B inh 18!
O=C(NCC1CCCO1)C(c1ccco1)N(Cc1ccc(F)cc1)C(=O)CN1C(=O)c2ccccc2S1(=O)=O (stereo not given)	none
CCOc1cc(S(=O)(=O)NC2CCCCCC2)ccc1F	LANA-H2B inh 22
O=C(O)C1Nc2c(C(=O)N3CCOCC3)cccc2C2C=CCC12 (stereo not given)	LANA DNA inh 72
O=C1Cn2c(nc3ccccc32)N1c1cccc(C(F)(F)F)c1	LANA-H2B inh 15
COc1ccc(C)cc1NC(=S)NC(C)c1ccc(OC)c(OC)c1 (stereo not given)	none
C/C(Cl)=C/Cn1c(SCC(C)C)nc2c1c(=O)[nH]c(=O)n2C	none
O=C(NCCc1ccccc1)C1CCN(c2nc3ccccc3o2)CC1	LANA-H2B inh 14.3
N#Cc1cc(C(=O)c2cc(F)ccc2O)cn(-c2nccs2)c1=O	RTF Ca sens act 54
COC(=O)[C@]1(Cc2ccccc2)N[C@H](CN(C)C(=O)C2CCCCC2)[C@@H]2C(=O)N(C)C(=O)[C@@H]21	none (no result: LANA-H2B inh)
O=c1oc2c(O)c(O)cc3c(=O)oc4c(O)c(O)cc1c4c23	LANA DNA inh 127, RTF Ca sens inh 102
Nc1ccc(O)c(C(=O)O)c1	none (no result: LANA DNA inh, Keap1 Nrf2 FP, RTF Ca sens inh, RTF Ca sens act)
CCOC(=O)C1=C(C)NC(C)=C(C(=O)OCC)C1C(=O)OCC(=O)N(C)C1CCS(=O)(=O)C1 (stereo not given)	LANA-H2B inh 20
O=C(NCC1CCCO1)c1cccc2c1C(=O)c1ccc(N3CCC(Cc4ccccc4)CC3)cc1S2(=O)=O (stereo not given)	RTF Ca sens act 61.3
Cc1ccc(NC(=S)NCc2ccco2)c(C)c1	none
CC(C)NC(=O)c1ccc(NC(=O)CC2SC(N3CCCCC3)=NC2=O)cc1 (stereo not given)	none
CCCCOC(=O)Nc1ccc(S(=O)(=O)Nc2onc(C)c2C)cc1	none
CC(NC(=O)CN1C(=O)NC2(CCCC2)C1=O)c1ccc2ccccc2c1 (stereo not given)	none (no result: LANA-H2B inh)
COc1ccc(N2CCN(C(=O)CS(=O)Cc3nc(-c4ccc(OC)c(OC)c4)oc3C)CC2)cc1 (stereo not given)	LANA-H2B inh 16
COc1ccccc1Oc1c(C)oc2c(CN(C)C)c(O)ccc2c1=O	none
COc1cc(COCC(O)CN2CCOCC2)cc(OC)c1OC (stereo not given)	none
O=C1N=C2N(CCN3CCCCC3)c3ccccc3N2/C1=C\c1ccc([N+](=O)[O-])s1	none (no result: LANA-H2B inh)
Cc1ccc(NC(=O)CN(C)C(=O)Cc2ccc(Cl)c(Cl)c2)cc1	none
CCOC(=O)c1c(C=O)c(C)n(Cc2ccc(C)cc2)c1C	none
CCS(=O)(=O)c1ccc(O)c(NC(=O)Nc2cccc3ccccc23)c1	none
COc1ccc(C2c3c(n[nH]c3C)CC(C)(O)C2C(C)=O)cc1OC (stereo not given)	LANA-H2B inh 10
COc1cccc(-c2noc(C3CCCN(C(=O)Cc4ccccc4)C3)n2)c1 (stereo not given)	LANA-H2B inh 11
O=C(Nc1ccc2c(c1)OCCO2)c1cccc(Cl)c1Cl	RTF Ca sens act 39
CCOC(=O)C(C)(C)Oc1ccc(Cl)cc1	none
CCN1/C(=C/c2ccc3cccc(C)c3[n+]2CC)Sc2ccccc21	none
Cc1nnc(N2CCOCC2)c2nn(-c3cccc(Cl)c3)c(C)c12	RTF Ca sens act 33
COc1cnc(SC)nc1Nc1ccc(C#N)cc1	none
O=C1/C(=C/c2cccs2)CCC/C1=C\c1cccs1	none
CC(OC(=O)c1nc(Cl)ccc1Cl)C(=O)c1ccccc1 (stereo not given)	none
COc1ccc(C2c3ccc(O)cc3Oc3ncn(Cc4ccccc4)c(=N)c32)cc1OC (stereo not given)	RTF Ca sens act 44
CS(=O)c1ccccc1O (stereo not given)	LANA-H2B inh 39
O=C1ON=C(c2ccccc2)/C1=C/c1ccc(OS(=O)(=O)c2ccccc2)cc1	LANA-H2B inh 121
COc1ccc(-c2cc(C(F)(F)F)c3c(n2)sc2c(O)cc(=O)[nH]c23)c(OC)c1	RTF Ca sens act 38
O=S(=O)(/C=C/c1ccccc1)N1CCN(c2cccc(Cl)c2)CC1	none
CCc1ccc(CNC(=O)CN2C(=O)COc3ccccc32)cc1	LANA-H2B inh 12
CC(C)CC(c1nnnn1CCc1ccccc1)N1CCC(C(N)=O)CC1 (stereo not given)	none
CCCC/C=C1/CCC(CN(C)C)C1=O (stereo not given)	none (no result: LANA-H2B inh)
CCOC(=O)/C(=N\Nc1ccc(C(C)=O)cc1)c1csc(Nc2ccccc2)n1	RTF Ca sens act 131
CCc1cccc(NC(=O)CC2SC(N3CCCC3)=NC2=O)c1 (stereo not given)	none
CSCCC(NC(=O)c1ccccc1Cl)C(=O)N1CCCCCCC1 (stereo not given)	none
CCCCCCCCNC(=O)c1ccc(C)cc1	none (no result: LANA DNA inh, Keap1 Nrf2 FP, RTF Ca sens inh, RTF Ca sens act)
O=C(NCc1ccccn1)c1ccc(NS(=O)(=O)c2cccc(Cl)c2)cc1	LANA-H2B inh 38
COc1ccc(OCCCC(=O)OCC(=O)Nc2sccc2C(N)=O)cc1	none (no result: LANA-H2B inh)
COc1ccc(C2C(C(C)=O)=C(Nc3ccccc3)CC(C)(O)C2C(C)=O)cc1OC (stereo not given)	none
O=C(CSc1cccc[n+]1[O-])Nc1ccccc1Oc1ccccc1	LANA-H2B inh active
COc1ccc(NS(=O)(=O)c2c(C)cc(C)cc2C)cc1	none
O=C(CN1C(=O)/C(=C/c2ccco2)SC1=S)Nc1ccc(C(=O)O)c(O)c1	LANA DNA inh 108.0
COc1ccc(NC(=O)N2CCN(S(C)(=O)=O)CC2)c(OC)c1	none
CCOC(=O)c1sc(=S)n(-c2ccccc2)c1N(C(C)=O)C(C)=O	none
N#C/C(=C/c1ccc(-c2ccc(S(N)(=O)=O)cc2)o1)c1nc2ccccc2s1	RTF Ca sens act 346.6
O=c1ccc2[n+]([O-])c3ccc(O)cc3oc-2c1	Keap1 Nrf2 FP 101 (no result: LANA-H2B inh)
O=c1[nH]c2ccc(N=Cc3c(O)ccc4cc(Br)ccc34)cc2[nH]1	RTF Ca sens act 30 (no result: LANA-H2B inh)
COc1ccc2ccccc2c1/C=N/NC(=O)c1sc(N)c(C#N)c1C	LANA-H2B inh active
CCN(CC)CCOC(=O)C1(c2ccccc2)CCCC1	LANA-H2B inh 36
Oc1[nH]c2ccccc2c1N=Nc1c(F)c(F)c(Cl)c(F)c1F	none
O=C(CCc1ccccc1)Nc1ccccc1C(F)(F)F	LANA-H2B inh 32
CC1(C)CC(=O)C2=C(C1)OC(N)=C(C#N)C21CCN(Cc2ccccc2)CC1	RTF Ca sens act 32
Cc1cc(N2CCC(C)CC2)nc(NCc2ccccc2)n1	none
CCN(C[C@H]1N[C@@](Cc2ccccc2)(C(=O)OC)[C@H]2C(=O)N(Cc3ccccc3)C(=O)[C@@H]12)S(=O)(=O)c1ccc(C(C)(C)C)cc1	LANA-H2B inh 66.6
